This note sets out measurements from PubChem BioAssay (NCI).

Common to all, as to assay: NCI-60 one-dose screen, 48 h (100 = growth as untreated, 0 = no growth, -100 = all killed)
Conditions in all cases: 10 µM

In experiment [1] the test system is RPMI-8226 leukemia.
Experiment [2] relates to OVCAR-5 ovarian.
Experiment [3] has as its system OVCAR-4 ovarian.
Experiment [4] relates to SK-OV-3 ovarian.
Experiment [5] has as its system IGROV1 ovarian.
Experiment [6] has as its system OVCAR-3 ovarian.
The subject of experiment [7] is HS 578T breast.
The subject of experiment [8] is NCI/ADR-RES ovarian.
Experiment [9] relates to OVCAR-8 ovarian.

About 83,000 compounds went through this panel and 20% of them were active in at least one assay; those are over-represented in the sample as a whole.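 Negative percent growth values reflect cell death: -40 means 40% of the cells present at the start died, and -100 means all died.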 Values without a mark were called inactive. Calls of active or inactive are those of the source. Rule for the calls: active = growth percent below 10; inactive = the rest.

`COc1cc2c(cc1OC)[C@H](C(=O)O)[C@@H](c1ccc(OC(C)C)c(OC)c1)N(C)C2=O`: the growth in experiment [1] was 95.7%; in experiment [2], 98%; in experiment [3], 100%; in experiment [4] it was 104%; in experiment [5] it was 138%; in experiment [6], 104%. In addition, the growth was 89.3% in [7] and 111% in experiment [8].
As for `O=[N+]([O-])c1ccccc1S(=O)c1ccccc1[N+](=O)[O-]`, the growth in experiment [1] is 84.5%; in experiment [2], 120%; in [3], 67%; in experiment [4], 99.9%; in experiment [6], 103%; in experiment [7], 106%. Further, the growth in [8] is 91.5%.
`COC(=O)Nc1nc2ccc(C(=O)c3ccc(F)cc3)cc2[nH]1`: the growth was -27.1% (active) in experiment [1]; 6.47% (active) in experiment [9]; 27.3% in experiment [2]; 55.5% in experiment [3]; 42.6% in experiment [4]; -74.4% (active) in experiment [6]. The growth in experiment [7] is -5.44% (active); in [8], -5.09% (active).
Consider `CCOC(=O)/C(C#N)=C/c1cccc(C)c1`, for which the growth in experiment [9] is 103%; in [2] it was 96.1%; in experiment [3], 104%; in [4], 101%; in experiment [6] it was 106%; in [7] it was 107%. Further, the growth in [8] is 97.3%.
On to `O=C(Cc1nc2ccc([N+](=O)[O-])cc2nc1CC(=O)c1ccccc1)c1ccccc1`, for which the growth in experiment [1] is 42.9%; in [2], 89.6%; in experiment [3], 34.3%; in [4], 103%; in experiment [5] it was 79.2%; in experiment [6] it was 60.1%. The growth in experiment [7] is 51.6%; in [8], 29.8%.
As to `O=C(O)c1ccc(S(=O)(=O)O)cc1`, the growth in experiment [1] is 98%; in experiment [2], 107%; in experiment [3], 104%; in [4], 112%; in [6], 119%; in experiment [7], 87.6%. Also, the growth in experiment [8] was 100%.
As to `COc1ccc2c(NCCCCCCCCNc3c4ccccc4nc4cc(OC)ccc34)c3ccccc3nc2c1`, the growth in [1] is -60.3% (active); in experiment [9] it was -42.6% (active); in [2] it was -91.8% (active); in experiment [3], -96.6% (active); in [4], -100% (active); in [6], -100% (active). The growth in experiment [7] is -45.9% (active); in experiment [8], 9.56% (active).
For `CCN(CC)CCNc1ccc(CO)c2sc3ccccc3c(=O)c12`, the growth in [1] is 37%; in experiment [2] it was 53.3%; in experiment [4] it was 43.6%; in experiment [5] it was 51.6%; in experiment [6], 62.8%; in experiment [7], 64.8%.
With `S=C1NCc2cncnc2N1`, the growth was 102% in [1]; 104% in experiment [9]; 97.8% in [2]; 105% in [3]; 102% in experiment [4]; 111% in experiment [5]. The growth in experiment [6] was 112%; in experiment [8], 106%.
Regarding `Cc1cc(NC(=O)CSCC(=O)O)no1`, the growth is 120% in [1]; 99.3% in experiment [9]; 99.6% in [2]; 107% in experiment [3]; 99.3% in [4]; 114% in experiment [5]. The values for the growth in experiment [6] and in experiment [8] were 123% and 107%, respectively.
Turning to `O=C(CCNNC(=O)c1ccncc1)NCc1ccccc1`, the growth in experiment [1] was 87.2%; in experiment [9] it was 100%; in [2], 105%; in experiment [3], 96.3%; in experiment [4], 104%; in experiment [5] it was 92.3%. Also, the growth in experiment [6] is 102%; in [8], 96.5%.
Take `c1c(-c2cc(C3CC3)[nH]n2)n[nH]c1C1CC1`: the growth in [1] is 105%; in experiment [9], 102%; in experiment [2] it was 93.6%; in experiment [3] it was 109%; in [4] it was 96.2%; in experiment [5], 111%. Moreover, the growth in experiment [6] is 117%; in experiment [8], 98.8%.
Regarding `COc1ccc(C(=O)C(Br)C(Br)C(=O)O)cc1` (centres undefined), the growth in [1] is 110%; in [9], 105%; in experiment [2] it was 101%; in [3] it was 118%; in experiment [4], 104%; in experiment [5], 110%. In addition, the values for the growth in experiment [6] and in [8] were 116% and 92.1%, respectively.
For the molecule `S=c1sc2ccccc2n1CN1CCCCC1`, the growth in experiment [9] was 99.6%; in experiment [2], 85%; in experiment [4], 94.5%; in experiment [5], 105%; in experiment [6] it was 93.3%; in experiment [7], 100%. Further, in experiment [8], the growth was 93.4%.
With `CC1(C)S(=O)(=O)OCCOS1(=O)=O`, the growth in [1] is 104%; in experiment [2], 110%; in experiment [3] it was 102%; in experiment [4], 111%; in [5], 108%; in experiment [6] it was 110%. The growth in experiment [7] was 106%; in experiment [8], 103%.
For the molecule `CCOC(=O)C(=O)C=P(c1ccccc1)(c1ccccc1)c1ccccc1`, the growth is 102% in experiment [1]; 101% in experiment [2]; 111% in [3]; 109% in [4]; 102% in experiment [5]; 103% in experiment [6]. The growth is 105% in experiment [7] and 103% in experiment [8].
As for `C=CCNc1nnc(C)s1`, the growth was 101% in [1]; 96% in experiment [2]; 113% in [3]; 115% in [4]; 110% in [6]; 101% in experiment [7]. For the same molecule, in experiment [8], the growth is 103%.
As to `c1ccc(Cc2ccccc2)cc1`, the growth is 107% in experiment [1]; 99.3% in experiment [2]; 109% in experiment [3]; 113% in experiment [4]; 108% in experiment [6]; 76.6% in experiment [7]. For the same molecule, in experiment [8], the growth is 104%.
Turning to `COc1ccccc1N1CCN(C(=S)Nc2ccccc2)CC1`, the growth in experiment [1] was 90.9%; in experiment [9] it was 97.6%; in experiment [2] it was 107%; in experiment [3] it was 108%; in [4], 99.5%; in experiment [5], 98.9%. Moreover, the growth in experiment [7] is 104%.
In the case of `CN1C(=O)CN2CCc3ccccc3C2c2cc(Cl)ccc21` (centres undefined), the growth was 88.3% in experiment [1]; 101% in experiment [9]; 83.9% in [2]; 104% in [3]; 90.7% in [4]; -12.2% (active) in experiment [5]. The growth is 103% in experiment [6] and 96.7% in experiment [8].
With `COC(=O)CCCCC1=CCC2C(=O)C=C(O)C2C1` (centres undefined), the growth in experiment [1] was 100%; in experiment [9], 98%; in experiment [2] it was 107%; in experiment [3] it was 103%; in experiment [4], 98.6%; in experiment [5], 103%. The results for the growth in experiment [7] and in experiment [8] were 108% and 103%, respectively.
